# Measured values as given in ChEMBL document CHEMBL3988442, “University of Dundee, Small-Polar-MMV Screening Library” (2021).
# Target: T1, Methionyl-tRNA synthetase, putative (Leishmania donovani (strain BPK282A1)) (UniProt E9BF75)
# T1 sequence (whole entry): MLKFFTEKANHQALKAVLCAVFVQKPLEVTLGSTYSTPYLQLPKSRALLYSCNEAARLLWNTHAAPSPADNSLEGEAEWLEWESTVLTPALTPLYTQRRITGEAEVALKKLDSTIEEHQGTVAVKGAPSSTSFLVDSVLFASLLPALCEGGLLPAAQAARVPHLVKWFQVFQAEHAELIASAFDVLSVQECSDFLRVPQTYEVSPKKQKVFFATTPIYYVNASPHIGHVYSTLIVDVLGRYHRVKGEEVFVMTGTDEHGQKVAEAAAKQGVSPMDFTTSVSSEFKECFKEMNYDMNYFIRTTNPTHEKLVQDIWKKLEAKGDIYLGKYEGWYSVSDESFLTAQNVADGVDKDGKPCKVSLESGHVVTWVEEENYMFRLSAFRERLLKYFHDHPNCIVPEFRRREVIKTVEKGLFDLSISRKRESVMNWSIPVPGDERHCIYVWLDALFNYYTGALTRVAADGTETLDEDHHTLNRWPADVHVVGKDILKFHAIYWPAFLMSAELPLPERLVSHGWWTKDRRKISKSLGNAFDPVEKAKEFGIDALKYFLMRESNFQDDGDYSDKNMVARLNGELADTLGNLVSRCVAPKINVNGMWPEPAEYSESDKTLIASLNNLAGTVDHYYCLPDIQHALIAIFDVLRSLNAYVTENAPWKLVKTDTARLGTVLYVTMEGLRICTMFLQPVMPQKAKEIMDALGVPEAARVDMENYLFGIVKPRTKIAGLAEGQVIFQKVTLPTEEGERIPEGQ
# Assay: Leishmania donovani Methionine tRNA synthetase (LdMetRS):v7. Dose response assay
# Assay type: functional
# Parameters: conc 80 nM, time 150 minutes
compound,measurement,setting,value
CCc1nc(NCCCO)c2cc(CC)sc2n1,PXC50,MAX_EFFECT 1.262626263,< 4
same,PXC50,MAX_EFFECT 8.163265306,< 4
O=c1nc(NCCCNCc2cc(Br)cc(Br)c2)[nH]c2ccsc12,PXC50,"BOTTOM 2.299047881, HILLSLOPE 2.649797199, MAX_EFFECT 103.7296037, TOP 100.0081261",6.16
same,PXC50,"BOTTOM 10.20336465, HILLSLOPE 2.013529983, MAX_EFFECT 101.8604651, TOP 99.90152213",6.19
CCc1nc(NCCO)c2c3c(sc2n1)CCC3,PXC50,MAX_EFFECT 3.274559194,< 4
same,PXC50,MAX_EFFECT 5.852417303,< 4
Cc1nc(N2CCc3ccccc3C2)c2c3c(sc2n1)CCC3,PXC50,"BOTTOM 1.539204696, HILLSLOPE 1.85727021, MAX_EFFECT 61.30653266, TOP 67.5568533",4.58
same,PXC50,"BOTTOM -2.995522408, HILLSLOPE 1.216214635, MAX_EFFECT 78.37837838, TOP 108.7860492",4.36
COc1ccccc1C1(CNc2nnc(C)c(C)c2C#N)CCOCC1,PXC50,MAX_EFFECT 9.85915493,< 4
same,PXC50,MAX_EFFECT 18.33333333,< 4
O=C1CN(c2nc(-c3cccs3)nc3sc4c(c23)CCCC4)CCN1,PXC50,MAX_EFFECT 29.33333333,< 4
same,PXC50,MAX_EFFECT 31.74603175,< 4
Cc1nc(NCCC(=O)NC(C)C)c2c3c(sc2n1)CCC3,PXC50,MAX_EFFECT -1.058201058,< 4
same,PXC50,MAX_EFFECT -2.133333333,< 4
Cc1nc(NCc2cccnc2)c2c3c(sc2n1)CCC3,PXC50,MAX_EFFECT 6.361323155,< 4
same,PXC50,MAX_EFFECT 13.85390428,< 4
Cc1nc(N2CCCC(O)C2)c2c3c(sc2n1)CCCC3 (stereo not given),PXC50,MAX_EFFECT 9.649122807,< 4
same,PXC50,MAX_EFFECT 16.66666667,< 4
Nc1nc(-c2cccs2)cc(C(F)(F)F)n1,PXC50,MAX_EFFECT 6.382978723,< 4
same,PXC50,MAX_EFFECT 7.772020725,< 4
NCC1CC1c1ccc(Cl)cc1Cl (stereo not given),PXC50,"BOTTOM -0.51010351, HILLSLOPE 1.132508714, MAX_EFFECT 55.5075594, TOP 100.0",3.07
same,PXC50,MAX_EFFECT 48.09885932,< 3
O=C(CC1CCCCC1)N1CCC(c2ncc3c(n2)CCNC3)CC1,PXC50,MAX_EFFECT 14.51247166,< 4
same,PXC50,MAX_EFFECT 29.90654206,< 4
CNC(=O)CNc1nc(CN2CCCCC2)nc2sc3c(c12)CCC3,PXC50,MAX_EFFECT 7.304785894,< 4
same,PXC50,MAX_EFFECT 12.46819338,< 4
CN(CCO)c1nc(-c2ccsc2)nc2sc3c(c12)CCCC3,PXC50,MAX_EFFECT 26.13333333,< 4
same,PXC50,MAX_EFFECT 28.04232804,< 4
Cc1sc2nc(-c3cccs3)nc(N(C)CC(=O)NC3CC3)c2c1C,PXC50,MAX_EFFECT 6.361323155,< 4
same,PXC50,MAX_EFFECT 7.808564232,< 4
CCc1nc(NCCCN(C)C)c2cc(C)sc2n1,PXC50,MAX_EFFECT 12.06030151,< 4
same,PXC50,MAX_EFFECT 14.98771499,< 4
CC(C)C[C@H](N)COc1ccccc1-c1ccnn1C,PXC50,MAX_EFFECT 4.572564612,< 4
same,PXC50,MAX_EFFECT 5.733944954,< 4
CC(C)C[C@@H](N)COc1cccc(F)c1Oc1cccc(Cl)c1,PXC50,"BOTTOM 1.372222408, HILLSLOPE 1.087653332, MAX_EFFECT 50.72463768, TOP 100.0",4.03
same,PXC50,"BOTTOM -0.306407193, HILLSLOPE 1.563618531, MAX_EFFECT 56.92963753, TOP 100.0",4.11
CS(=O)(=O)N1CCN(c2ccc3ccc(C(=O)NC4CCOCC4)cn23)CC1,PXC50,"BOTTOM 2.519402955, HILLSLOPE 2.221498876, MAX_EFFECT 53.88127854, TOP 54.22998304",4.8
same,PXC50,"BOTTOM -4.408166057, HILLSLOPE 3.645653811, MAX_EFFECT 56.79245283, TOP 54.33837105",4.78
Cc1sc2nc(-c3cccnc3)nc(NCCOCCO)c2c1C,PXC50,MAX_EFFECT 9.042553191,< 4
same,PXC50,MAX_EFFECT 9.844559585,< 4
Cc1nc(NC(CC(C)C)C(=O)O)c2c3c(sc2n1)CCC3 (stereo not given),PXC50,MAX_EFFECT 14.004914,< 4
same,PXC50,MAX_EFFECT 14.57286432,< 4
Cn1ccnc1CN1CCC(F)(F)C2(CCN(c3cnccn3)C2)C1 (stereo not given),PXC50,MAX_EFFECT 2.816901408,< 4
same,PXC50,MAX_EFFECT 9.074074074,< 4
Cc1sc2nc(CCN)nc(N3CCN(S(C)(=O)=O)CC3)c2c1C,PXC50,MAX_EFFECT 9.660574413,< 4
same,PXC50,MAX_EFFECT 10.96605744,< 4
Cc1sc2nc(CN3CCOCC3)nc(NC(C)(C)CCO)c2c1C,PXC50,MAX_EFFECT 4.371584699,< 4
same,PXC50,MAX_EFFECT 8.021390374,< 4
Cc1cc(N)n(-c2nc(C)nc3sc4c(c23)CCCC4)n1,PXC50,MAX_EFFECT 11.22994652,< 4
same,PXC50,MAX_EFFECT 12.02185792,< 4
COCC(C)NC(=O)c1ccc2ccc(N3CCN(S(C)(=O)=O)CC3)n2c1 (stereo not given),PXC50,"BOTTOM 3.011130377, HILLSLOPE 1.725207909, MAX_EFFECT 55.66037736, TOP 58.49588417",4.74
same,PXC50,MAX_EFFECT 48.85844749,< 4
Cc1nc(N2CCC(O)CC2)c2c(-c3cccs3)csc2n1,PXC50,MAX_EFFECT 8.905852417,< 4
same,PXC50,MAX_EFFECT 9.319899244,< 4
CS(=O)(=O)N1CCN(c2ccc3ccc(C(=O)NCC4CCCO4)cn23)CC1 (stereo not given),PXC50,"BOTTOM -3.857720999, HILLSLOPE 1.705839216, MAX_EFFECT 57.40402194, TOP 63.01150798",4.63
same,PXC50,"BOTTOM -4.829130924, HILLSLOPE 1.927262902, MAX_EFFECT 52.15311005, TOP 54.22060795",4.86
CCc1nc(-n2nc(C)cc2N)c2c3c(sc2n1)CCCC3,PXC50,MAX_EFFECT 9.836065574,< 4
same,PXC50,MAX_EFFECT 10.69518717,< 4
Cc1cc2c(N3CCOCC3)nc(-c3cccnc3)nc2s1,PXC50,MAX_EFFECT 2.18579235,< 4
same,PXC50,MAX_EFFECT 5.347593583,< 4
